Structures are written as SMILES. About 8,600 (12%) of roughly 69,000 compounds showed an effect of 50% or more. For the sample, strong results were picked, then their nearest neighbours and some compounds at random.

This passage reports INHIBITION results from ChEMBL document CHEMBL4513216, “Probing the Open Global Health Chemical Diversity Library for Multistage-Active Starting Points for Next-Generation Antimalarials” (ACS Infect Dis, 2020).

This test has as its system Plasmodium berghei. In words: Screen against P. berghei liver stage (PbLuc), transformed with Luciferase, at 10uM. It counts as functional, HepG2. To be noted: tested at 10 uM.
For the molecule `O=C(Cc1ccsc1)N1CCOC(c2nc(-c3ncccn3)no2)C1` (stereo unspecified), the INHIBITION is given as 21.9%. With `CC(=O)N1CCN(C(=O)NCc2ccc(Cl)s2)CC1`, the INHIBITION came out at 42%. As for `COc1ncccc1-c1cc(C(N)=O)ccn1`, the figure is 52.2%; as for `Cc1cccc(S(=O)(=O)NC(=O)CCc2cscn2)c1`, 18.6%. As for `NCc1cnn(-c2ccccc2C(=O)N2CCCC(C(N)=O)C2)c1` (stereo unspecified), the figure is 9.05%; as for `O=C(C1CCCO1)N1CCC(Cn2cc(C3CCCC3)nn2)CC1` (stereo unspecified), 34.2%. Next, `Cc1ccc(C(NC(=O)Cc2nc3ncccn3n2)C2CC2)cc1` (stereo unspecified): 53.4%; `OC1CCN(Cc2cc3c(cc2Br)OCCO3)CC1`: 28.3%. As to `OC1(c2cn(C3CCN(C4CCSC4)CC3)nn2)CCCC1` (stereo unspecified), the INHIBITION stood at -23%. As for `CC(C)(C)Oc1ccc(CN)c(C(F)(F)F)c1`, the figure is 30.8%; as for `N#CC1COCCN1C(=O)c1ccc2[nH]ccc2c1` (stereo unspecified), 19.7%.

Turning to `COCC(=O)N1C[C@@H](c2cccc(OC)c2)[C@@]2(CCCCC(=O)N2)C1`, the INHIBITION is given as -4.87%. Regarding `COC(C)(CNS(=O)(=O)c1cnn(C)c1)c1ccccc1F` (stereo unspecified), the INHIBITION is -19.1%.

As to `O=C(Cc1ccc2c(c1)OCCO2)N1CCN(c2cnccn2)CC1`, the INHIBITION is -5.25%. As to `O=C(c1ncoc1C1CC1)N1CCN(CCOc2ccccc2)CC1`, the INHIBITION is listed as 26.7%. Next, `CCCNC(=O)c1cc2c([nH]c1=O)CC(c1cccs1)CC2=O` (stereo unspecified): 41.8%. Regarding `CCOCCn1c(=O)[nH]c2cc(C(=O)N(C)Cc3ccno3)ccc21`, the INHIBITION amounted to 8.35%. As for `Cc1nc(CN2CCc3ncnc(-c4ccccc4)c3CC2)cs1`, the INHIBITION was 6.6%. Next, `Cc1nn(C)c(N(C)C)c1CNCc1cccnc1N(C)C`: -17.4%. Next, `CC(=O)Nc1sc2c(c1C(=O)O)CCc1ccccc1-2`: 11.1%; `O=C(NCCc1cccs1)[C@]12COC[C@H]1CN(Cc1ccncc1)C2`: 54.8%; `Cc1occc1C(=O)N1CCOCC2(CCN(C3CCOCC3)C2)C1` (stereo unspecified): 43.9%. Next, `CCc1nc2n(n1)CC(NCc1nc3ccccc3nc1C)CC2` (stereo unspecified): 53.3%; `Cc1ccc(CNc2cc(N3CCCC3CO)ncn2)s1` (stereo unspecified): -23.9%; `CCC(Nc1nc(C2CCCC2)nc2c1cnn2C)c1ccncc1` (stereo unspecified): 50.8%. `Cc1nn(C)c2cn(CC(=O)N3CCN(c4ccccc4)CC3)nc12`: the INHIBITION is 30.8%.
